Values joined by “and” are separate entries in the source; they are usually repeats but may differ in a detail not shown here. Equal values may be shown once. Active and inactive are the calls of the source. Calls come from the whole dose curve.
What follows are compounds tested against Gonadotropin-releasing hormone receptor (Homo sapiens) (UniProt P30968) (assay: Human gonadotropin-releasing hormone receptor (GnRHR) small molecule agonists, calcium flux assay in GnRHR-HEK293 cells (AID 1920063; note: nearly all actives have a fitted effect of over 35% in size)). Details: calcium flux fluorescence, agonist mode; series mostly up to 57.6 µM; activity change: at the top concentration.
Excerpt: National Center for Advancing Translational Sciences [NCATS]
Division of Preclinical Innovation [DPI]
U.S. Environmental Protection Agency [EPA]
National Institutes of Environmental Health Sciences [NIEHS]
National Toxicology Program [NTP]
U.S. Food and Drug Administration [FDA]
Gonadotropin-releasing hormone receptor (GnRHR) is a G-protein-coupled receptor (GPCR) and acts (through phospholipase C) to increase intracellular inositol trisphosphate and then release intracellular calcium stores. Cell-based GnRHR-Hek293 calcium influx assay is using HEK293 cells that have been genetically engineered to express the human GnRHR, which activity can be measured by calcium signaling. A compound/drug can activate (agonist) GnRHR that can be monitored by levels of intracellular calcium.
GnRHR-HEK293 cells developed by Codex Corp contain human GnRHR reporter gene, which was stably integrated into HEK 293 cells. The compound activation can be detected by fluorescence intensity via calcium flux assay. This cell line has been used to screen the Tox21 10K compound library to identify GnRHR agonists.
GnRHR-Hek293 cells were dispensed at 1500cells/4uL/well in 1536-well black wall/clear bottom plates using a multidrop dispenser. After the assay plates were incubated at a 37 C/5% CO2 incubator for 18 hours, 4 uL of Calcium Dye Solution was added to each well. The plates were incubated at 37 C for 1 hour. For agonist mode, 23 nL of compounds dissolved in DMSO, positive controls or DMSO only was transferred to the assay plate by a pin tool station. The fluorescence intensity in the plates was measured using FDSS 7000EX kinetic plate reader with a filter set of Ex/Em=480/540 for 3 min at 1 sec intervals. Each test compound was measured at 15 concentrations and in triplicates.
% is set by controls: 0 for no effect and ±100 for the full control effect; potency is the fitted concentration of half-maximal effect.

Gonadotropin-releasing hormone receptor (Homo sapiens), sequence (P30968 whole entry, looked up): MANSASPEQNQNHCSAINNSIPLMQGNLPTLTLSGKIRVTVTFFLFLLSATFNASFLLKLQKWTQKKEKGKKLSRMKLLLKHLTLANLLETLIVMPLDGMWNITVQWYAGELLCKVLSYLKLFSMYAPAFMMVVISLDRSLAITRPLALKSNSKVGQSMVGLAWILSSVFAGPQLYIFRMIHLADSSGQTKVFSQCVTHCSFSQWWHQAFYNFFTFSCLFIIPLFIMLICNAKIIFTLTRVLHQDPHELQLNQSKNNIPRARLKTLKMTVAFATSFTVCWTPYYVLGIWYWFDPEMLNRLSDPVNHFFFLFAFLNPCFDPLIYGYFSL

SMILES | activity change | Potency
C=CCOC(=O)CCCCCCCC | 0.581% (inactive) | –
CCC(COC(=O)CCS)(COC(=O)CCS)COC(=O)CCS | -1.14% (inactive) | –
Nc1c2ccccc2nc2ccccc12 | – | inactive
CC(CCC(=O)O)C(=O)O (stereo not given) | -0.0056% (inactive) | –
COC(=O)c1cc(Cl)c(NC(C)=O)cc1OC | -0.0022% [at 26.4 µM, active compounds read high] (inactive) | –
O=C1c2ccccc2CCc2ccccc21 | – | inactive
O=C1OC2(c3ccccc31)c1cc(Br)c(O)c(Br)c1Oc1c2cc(Br)c(O)c1Br | – | 31.4 µM (active) and 14.2 µM (active) and 15.1 µM (active)
NCCN1CCNC1=O | -0.0253% (inactive) | –
COC(=O)c1cc(S(N)(=O)=O)ccc1OC | 1.27% [at 26.4 µM, active compounds read high] (inactive) | –
N[C@@H](CCC(=O)Nc1ccc([N+](=O)[O-])cc1)C(=O)O | -0.0811% (inactive) | –
O=C1C=CC(=O)O1 | 0.45% (inactive) | –
C=C(C)C(=O)NCCCN(C)C | -0.237% (inactive) | –
C=C(C)[C@H]1CC=C(C)C(=O)C1 | – | inactive
O=c1[nH]c(=O)c2ccccc2o1 | -0.0557% [at 26.4 µM, active compounds read high] (inactive) | –
Cc1oc(C)c(C(=O)Nc2ccccc2)c1C | -0.707% (inactive) | –
CCCCCCCCCOCC1CO1 (stereo not given) | 1.97% (inactive) | –
CC(C)OC(=O)C(O)(CC(=O)O)CC(=O)O | 2.72% (inactive) | –
CC(=O)OC[C@H]1O[C@@H](OC(C)=O)[C@H](OC(C)=O)[C@@H]1OC(C)=O | -0.806% [at 26.4 µM, active compounds read high] (inactive) | –
O=[Si]=O | 0.097% (inactive) | –
CC(C)(C)C(=O)C(Oc1ccc(Cl)cc1)n1ccnc1 (stereo not given) | -0.16% [at 26.4 µM, active compounds read high] (inactive) | –

SMILES | activity change | Potency
CC[C@H](C)[C@@H](C(=O)O)n1sc2ccccc2c1=O | -0.918% (inactive) | –
CC(=O)N(CC(O)CO)c1c(I)c(C(=O)NCC(O)CO)c(I)c(C(=O)NCC(O)CO)c1I (stereo not given) | 2.87% [at 26.4 µM, active compounds read high] (inactive) | –
CO/N=C(/C(=O)N[C@@H]1C(=O)N2C(C(=O)O)=C(COC(N)=O)CS[C@H]12)c1ccco1 | -0.0699% (inactive) | –
O=c1n(CCCN2CCN(c3cccc(Cl)c3)CC2)nc2ccccn12 | – | inactive
[O]=[Zr] | 1% (inactive) | –
C/C(Cl)=C/CCl | -1.55% (inactive) | –
CC(=O)OCc1ccccc1 | – | inactive
CCCCCCCCOCCC#N | -0.552% (inactive) | –
O=C(O)c1cccnc1C(=O)O | 0.518% (inactive) | –
O=CC1CC1 | -0.0586% (inactive) | –
CCCC(=O)c1ccccc1 | -0.618% (inactive) | –
CCC(C)(C)CC | 0.661% (inactive) | –
NS(=O)(=O)c1ccc(N2CCCCS2(=O)=O)cc1 | -0.461% [at 26.4 µM, active compounds read high] (inactive) | –
C=C1C[C@H]2[C@@H]3C=C(C)C4=CC(=O)CC[C@]4(C)[C@H]3CC[C@]2(C)[C@@]1(OC(C)=O)C(C)=O | – | inactive
CN(C)c1ccc(C(=N)c2ccc(N(C)C)cc2)cc1 | – | 29.7 µM (active)
CCCOC(C)=O | -0.371% (inactive) | –
CCCCCCCOC(=O)c1ccccc1C(=O)OCCCCCCC | 3.97% (inactive) | –
CC(C[N+](C)(C)C)OC(N)=O (stereo not given) | – | 13.5 µM (active)
COC(=O)/C=C(/C)N | -0.418% [at 26.4 µM, active compounds read high] (inactive) | –
CCOC(=O)c1ccc(O)c(O)c1 | -1.67% [at 26.4 µM, active compounds read high] (inactive) | –
